The results in this text go back to PubChem BioAssay (NCI).

This is part of a sample that, as a whole, favours compounds with a hit. Of some 83,000 tested, about 20% had one in any assay.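 Values shown are percent growth following 48 h exposure of cells in 96-well plates to a single concentration of compound; below 10 was considered active.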 The source made the active and inactive calls.

In the test the test system is SR leukemia. Briefly: NCI-60 one-dose screen, 48 h (100 = growth as untreated, 0 = no growth, -100 = all killed). Conditions: 10 µM unless noted.
As to `Nc1cc(C(=O)N/N=C\c2ccc(OC(F)F)c(OC3CCCC3)c2)nn1CC(O)c1ccccc1` (stereo not drawn), the growth is 88.1% (inactive).
For `Clc1ccc2[nH]cc(-c3nn4cc(-c5ccncc5)nc4s3)c2c1`, the growth was 28.8% (inactive).
Consider `CN1CC[C@@H]2[C@@]3(C)CC[C@H](O)C(C)(C)[C@@H]3CC[C@@]2(C)[C@]2(C)CC[C@@]3(CO)CCC(C)(C)C[C@@H]3C12` (stereo partly drawn), for which the growth was 30.2% (inactive).
With `Brc1cc(-c2cc(-c3ccc4c(c3)OCCO4)[nH]n2)cs1`, the growth is 14.2% (inactive).
Regarding `NS(=O)(=O)c1ccc(Nc2nc(Nc3ccccc3)nc(N3N=C(c4ccc(Cl)cc4)CC3c3ccc(Cl)cc3)n2)cc1` (stereo not drawn), the growth was 5.52% (active).
Regarding `O=C(N/N=C\c1ccc([N+](=O)[O-])cc1)c1ccc2nc(-c3ccc(Br)cc3)[nH]c2c1`, the growth is -3.17% (active).
The result for `O=C(/C=C/c1cccc(C(F)(F)F)c1)Nc1cccc(C(F)(F)F)c1` reads 68.6% (inactive); that for `Brc1cccc(-c2cc(-c3ccc4c(c3)OC=CO4)[nH]n2)c1`, 27.6% (inactive).
As to `CCc1cc2c(cc1Cl)nc1c(=O)[nH]c(=O)nc-1n2CCOCC(C)C`, the growth was 22.7% (inactive).
Take `CCCCSC1=C(Cl)CN(c2ccccc2)C1=O`: the growth is 71.5% (inactive).
`Brc1ccc(-c2cc(-c3ccc4c(c3)OC=CO4)n[nH]2)s1`: the growth was 54.7% (inactive).
For `O=c1c2cc(-c3ccc(F)cc3F)ccc2n(Nc2ccccc2)c(=O)n1-c1cccc(C(F)(F)F)c1`, the growth was 9.45% (active).
As for `CN1CCN(CCCCCC(=O)Nc2nc(-c3cccc(NS(=O)(=O)c4cccc5c(N(C)C)cccc45)c3)cs2)CC1`, the figure is -4.68% (active).
